PERK inh = block of dimerizer-induced PERK translation repression, primary screen, PERK inhibitor project, CHO PERK-DD cells, SEAP luminescence, HTS; Eukaryotic translation initiation factor 2-alpha kinase 3 (Homo sapiens), Q9NZJ5; CHO PERK-DD fusion, SEAP luminescence translation reporter; inhibition, % at 5.6 µM; 0.17% of 220,000 active;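 active means inhibition above the mean inhibition of all tested compounds plus 3 SD, set separately per screening campaign, cut at about 2.9% in these data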;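 further: PERK kinase domain activated by AP20187 dimerizer at 100 nM; 0% = DMSO with dimerizer and 100% = rapamycin at 8.4 µM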
M18AAP inhibitor = PfM18AAP inhibitors, malaria aminopeptidase, primary screen, biochemical, QFRET, recombinant enzyme | M18 aspartyl aminopeptidase (Plasmodium falciparum 3D7) | H-Glu-NHMec fluorogenic cleavage | inhibition, % at 7.35 µM | 1.2% of 290,000 active | AID 1822, 2009;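 active means inhibition above the campaign mean inhibition over all tested compounds plus 3 SD, cut at about 28% in these data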;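 further: 0% = plate median of test compound wells and 100% = 2 mM ZnCl2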
PABP1 MLLE inh = inhibitors of PABP1 MLLE–PAM2 peptide binding, primary screen, biochemical, fluorescence polarization, FITC-PAM2, GST-MLLE | AID 588489, 2011 | 0.36% of 360,000 active | inhibition, % at 20 µM; in the data active means inhibition above about 35%, passing the limit was not always enough;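 further: plate controls were DMSO wells with GST-MLLE for no effect and wells lacking GST-MLLE protein for full effect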
eIF4H FP inh = human eIF4H binding inhibitors, primary screen, translation initiation inhibitor project, biochemical, uHTS, fluorescence polarization; Eukaryotic translation initiation factor 4H (Homo sapiens), Q15056; eIF4H fluorescence polarization binding assay; inhibition, % at 35 µM; 0.94% of 290,000 active; AID 2012, 2009;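 further: calls also rest on retests at 20 µM and on dose response follow-up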
eIF4E-4G inh = eIF4E–eIF4G protein interaction inhibitors, primary screen, biochemical, uHTS, TR-FRET, eIF4GI fragment; TR-FRET eIF4E-eIF4GI(517-606) binding, 2 h; 0.37% of 220,000 active; inhibition, % at 21.7 µM; Eukaryotic translation initiation factor 4E (Mus musculus) + Eukaryotic translation …;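 active means inhibition above about 30%, limit read from the data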;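 further: 0% = full FRET control wells and 100% = background wells lacking eIF4GI fragment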
PABP polyA inh = PABP poly(A) RNA binding inhibitors, primary screen, biochemical, fluorescence polarization, uHTS; Polyadenylate-binding protein 1 (Homo sapiens), P11940; inhibition, % at 35 µM; 1% of 290,000 active;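 further: calls also rest on retests at 20 µM and on dose response follow-up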
Starred values were filed as active, the others as inactive; ? = inconclusive; nt = not tested or not shown; + = active, no number; [ ] = dose if it differs, or a comment. An excerpt weighted towards active compounds, which were near 2.4% of everything screened. Unless noted, how the calls were made is not given here.

SMILES	PERK inh	M18AAP inhibitor	PABP1 MLLE inh	eIF4H FP inh	eIF4E-4G inh	PABP polyA inh
O=[N+]([O-])c1c(NCCCO)cc(SCc2ccco2)c2nonc12	-1	3	41*	?	-1	-14
COc1ccc(NC(=O)c2cccc(-c3ccc(O)cc3)c2)cn1	nt	-4	124	?	nt	?
O=C(NCCc1ccccc1)C(=O)N/N=C/c1ccc2c(c1)OCO2	0	4	-11	-3	-8	-2
COc1cccc(OC)c1C(=O)NC(=S)Nc1ccc2oc(=O)ccc2c1	1	-5	12	-10	-4	5
CNC(=S)N/N=C(\C)c1ccc(N2CCOCC2)cc1	1	-2	9	-1	-5	10
O=C(NC1CC1)C1=C[C@@H](C2CC2)C[C@@H](OCc2ccc(CO)cc2)O1	nt	nt	-6	-8	34*	-5
O=C(c1ccc2nc(-c3ccco3)c(-c3ccco3)nc2c1)N1CCN(c2ccccc2)CC1	0	15	22	94*	-19	53*
Cc1ccc(S(=O)(=O)N2CCC(C(=O)NNC(=O)c3ccccc3)CC2)cc1	0	6	-7	56*	3	+
Cc1cc(C(=O)OCC(=O)N2CC(=O)Nc3ccccc32)c(C)n1-c1ccccc1	-1	9	4	3.7*	5	68*
CC(C)c1ccccc1NC(=O)CCc1nc2ccccc2s1	0	30*	16	2	-2	-10
CC1CCCCN1C(=O)Cn1c(=O)n(-c2ccc(F)cc2)c(=O)c2sccc21 (centres undefined)	0	2	3	-5	75*	5
Cc1cc2cc(CNC(=O)c3ccc(S(=O)(=O)N4CCCCC4)cc3)ccc2n1C	1	2	49*	-20	-7	45
Cc1cc2oc(=O)cc(CN3CCOCC3)c2cc1C	0	3	-8	-3	4	-2
COc1cccc(F)c1C(C[N+](=O)[O-])c1c(N)n(C)c(=O)n(C)c1=O (centres undefined)	-1	25	7	-6	2	8
c1ccc(N2CCN(c3ncccn3)CC2)cc1	1	-3	7	15	0	6
NC(=O)c1c(NC(=O)c2ccncc2)sc2c1CCCCCC2	nt	3	7	-3	nt	-2
O=[N+]([O-])c1cc2c(cc1CN1CCN(c3ccccc3F)CC1)OCO2	nt	29*	12	13	nt	10
CCCNc1cc(=S)nc(N)[nH]1	0	17	42*	?	2	?
C=CCN(CC=C)C(=S)Nc1ccc2nsnc2c1	0	1	52*	13	3	-6
O=C(NCCc1ccccc1C(F)(F)F)c1cc(COc2ccccc2)on1	nt	nt	6	nt	nt	nt
CCCCc1c(C)[nH]c2nc3ccccc3n2c1=O	nt	5	0	-2	nt	-7
COCCCNc1nc2ccccc2nc1NS(=O)(=O)c1cccc(Cl)c1	nt	-6	43*	43	nt	22
CCCCCCCCCCCCCCCC[n+]1cccc(C(=O)N(CC)CC)c1	0	0	-5	9	77*[fluorescence artefact?]	5
O=C(NC(=S)Nc1ccc(Oc2ccccc2)cc1)c1ccc(Cl)cc1	0	-13	41*	-1	10	5
N#CC(c1ccccc1)N(CCCCl)C(=O)c1ccc(Br)cc1 (centres undefined)	0	2	6	1	-2	-3
SMILES	PERK inh	M18AAP inhibitor	PABP1 MLLE inh	eIF4H FP inh	eIF4E-4G inh	PABP polyA inh
Nc1ccc2nn(-c3cccc4ccccc34)nc2c1	1	2	-22	91*	14	16
Cc1ccccc1NC(=S)N(CCN1CCOCC1)Cc1ccccc1F	1	2	-1	-13	2	-3
O=C1/C(=C/c2ccc(O)cc2)SC(=S)N1CC1CCCO1 (centres undefined)	1	7	-128	96	9	55*
COc1ccc(-c2c[n+]3c(n2-c2ccccc2)CCCCC3)cc1	1	-5	0	?	-3	54*
NS(=O)(=O)c1ccc(CCNC(=O)C2Cc3ccccc3CN2C(=O)c2ccco2)cc1 (centres undefined)	0	-12	5	9	6	-2
Cc1c(C=O)c2ccccn2c1C(=O)c1cccs1	-1	6	32	94*	1	16*
Cc1ccc(S(=O)(=O)/N=C2\C=C(NS(=O)(=O)c3ccccc3)C(=O)c3ccccc32)cc1	nt	nt	6	nt	nt	nt
O=c1[nH]ncc(NCc2ccc(Cl)cc2)c1Cl	0	-12	-10	0	-2	53*
COc1cc(C(C#N)N2CCOCC2)ccc1O (centres undefined)	3.5*	8	7	4	-3	2
Cc1ccc(CNC(=O)CN(C(=O)C2(C)CC(=O)N=C3C=CC=CN32)c2ccc(F)cc2)cc1 (centres undefined)	nt	-5	5	0	nt	-10
COc1cc(/C=C(\C#N)C(N)=O)ccc1OCc1c(C)no[n+]1[O-]	0	-6	-14	7	-1	8
Cc1ccc(C2(c3ccccc3)NC(=O)N(CC(=O)N(C)C3CCS(=O)(=O)C3)C2=O)cc1C (centres undefined)	nt	nt	7	nt	nt	nt
CC1CCc2c(sc3ncn(CC(=O)N4CCCCC4)c(=O)c23)C1 (centres undefined)	0	-5	-11	-8	-2	2
CN(c1ccccc1)S(=O)(=O)c1cccc(NC(=O)Cn2cnc3c2c(=O)n(C)c(=O)n3C)c1	0	5	-6	-14	1	8
CC(C)c1ccc(C(=O)CSc2ncn[nH]2)cc1	1	25	26	-5	0	-4
CC(C)OC(=O)n1c(=S)oc2ccccc21	0	-1	-59	-7	-2	6
O=c1[nH]ncc(N/N=C\c2cccs2)c1Cl	1	-7	-4	+	4	71*
Cc1cccc(COc2ccccc2C(=O)OCC(=O)N(C)c2c(N)n(Cc3ccccc3)c(=O)[nH]c2=O)c1	nt	-10	-8	8	nt	8
Oc1ccc(/C=N/Nc2cc(N3CCCC3)nc(N3CCCC3)n2)cc1	-1	3	70*	51	-3	?
CCN1CCN(C(=O)C2CCCN(S(=O)(=O)c3cccc4nsnc34)C2)CC1 (centres undefined)	nt	9	10	-9	nt	0
CC12CCC(C/C1=N\N=C1\NC(=O)/C(=C\c3ccc(Cl)cc3)S1)C2(C)C (centres undefined)	1	-8	8	-14	0	-18

Screening data (PubChem BioAssay)
